# Measured values from PubChem BioAssay AID1851 (National Center for Advancing Translational Sciences (NCATS), 2009).
# “And” between values parts separate entries of the source, which are not always exact repeats. Equal values may be shown once. The campaign covered roughly 16,000 compounds. About 5,100 (32%) were called active. Not shown: some 25% with an inconclusive outcome. The list shows a part of the results. Unmarked numbers belong to inactive results. The call rests on the fitted dose curve; in most records, active means well fitted curve in the direction sought with a large enough effect; inconclusive means small, poorly fitted or top-dose-only effect, or effect the other way; inactive means no such curve, though single readings can be large or run the other way.
# Biological target: Cytochrome P450 3A4 (Homo sapiens) (UniProt P08684)
# Test: Cytochrome panel assay with activity outcomes
# Conditions: recombinant CYP, pro-luciferin dealkylation, luminescence, p450-cyp3a4; series mostly up to 57.1 µM; activity, negative = inhibition: at the top concentration
# On the % scale 0 is the no-effect control and ±100 the full control effect.
# Sequence of Cytochrome P450 3A4 (Homo sapiens) (P08684 whole entry, looked up): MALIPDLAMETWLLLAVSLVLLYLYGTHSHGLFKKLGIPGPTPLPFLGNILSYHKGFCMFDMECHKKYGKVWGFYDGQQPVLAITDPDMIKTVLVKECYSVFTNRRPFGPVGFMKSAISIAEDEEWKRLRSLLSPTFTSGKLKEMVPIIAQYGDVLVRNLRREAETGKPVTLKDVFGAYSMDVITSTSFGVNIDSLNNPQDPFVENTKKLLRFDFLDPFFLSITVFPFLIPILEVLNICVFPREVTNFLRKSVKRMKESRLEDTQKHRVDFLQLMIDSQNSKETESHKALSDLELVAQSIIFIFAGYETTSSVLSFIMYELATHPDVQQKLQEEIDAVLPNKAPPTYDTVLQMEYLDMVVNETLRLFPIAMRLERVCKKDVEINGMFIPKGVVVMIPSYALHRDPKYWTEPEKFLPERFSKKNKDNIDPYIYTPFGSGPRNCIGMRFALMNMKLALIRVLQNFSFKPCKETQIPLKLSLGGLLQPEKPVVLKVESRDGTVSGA
SMILES,"activity, negative = inhibition",AC50
c1ccc(CSc2nnc([C@@H]3CCCN3)o2)cc1,-4.35% [at 11.4 µM],
O=c1n(-c2ccccc2)c(=O)n2n1CC[C@H]1/C(=N\OC[C@@H](O)COCc3ccco3)[C@H]3O[C@@H]3[C@@H](O)[C@@H]12,-24.1% [at 11.4 µM] and -23% [at 11.4 µM],
CC(=O)OC[C@@H]1O[C@@H](O/N=C2/C[C@@H](O)[C@@H](O)[C@@H]3[C@@H]4C(=O)N(C5CCCCC5)C(=O)[C@H]4CC[C@H]23)[C@H](OC(C)=O)[C@H](OC(C)=O)[C@@H]1OC(C)=O,-4% [at 11.4 µM],
c1csc(CNc2ccnc(-c3ccoc3)n2)c1,,7.94 µM (active)
COC(=O)C1CC1C(NC(=O)[C@@H]1CCCN1)c1ccccc1 (some centres not stated),,12.6 µM (active)
Cc1ccc(S(=O)(=O)N2CCC(C(=O)NCc3cccnc3)CC2)cc1,,3.16 µM (active)
O=C(O)c1c2c(c(O)c3c1CN(C1CCCCC1)CO3)OCN(C1CCCCC1)C2,-0.201% [at 11.4 µM],
O=C(Cn1c(=O)n(Cc2ccco2)c(=O)c2c3c(sc21)CCCCC3)c1ccccc1,,14.1 µM (active)
CN(C)c1ccc(-c2cc(-n3ccnc3)ncn2)cc1,,0.0631 µM (active)
COC(=O)c1sccc1NC(=O)c1cc(-c2cc(C)ccc2C)nc2ccccc12,,4.47 µM (active)
COC(=O)[C@@H]1O[C@@H](SCCN)[C@@H](O)[C@H](O)[C@H]1O,-3.54% [at 11.4 µM],
O=C(CSc1nc2ccccc2o1)Nc1nc2ccccc2s1,-7.57% [at 2.29 µM],
O=C(Oc1ccccc1)N1CCC[C@@]2(CCN(c3ccccn3)C2)C1,,10 µM (active)
COc1ncnc(NS(=O)(=O)c2ccc(N)cc2)c1OC,-8.96% [at 25.6 µM],
O=C(O)c1ccccc1NCn1c(=S)sc2ccccc21,-19.2% [at 11.4 µM],
CN(C)CCSCCO,-12.3% [at 11.4 µM],
CC(C)C(=O)NC(=S)Nc1ccccc1C(=O)Nc1ccccc1,11.2% [at 2.29 µM],
Cn1c2c(c(=O)n(C)c1=O)CN(CCN1CCNCC1)CN2,1.78%,
CC(C)(C)c1ccc(O)c(CN(Cc2c(O)ccc3ccccc23)C2CCCCC2)c1,-11.1% [at 11.4 µM],
COc1ccc(Cn2c(SCc3ccccc3C)nc3cc(OC)c(OC)cc3c2=N)cc1,,8.91 µM (active)
Cc1nc2cccc([N+](=O)[O-])c2n1CCCN(C)C,-0.756% [at 11.4 µM],
NC(N)=N[C@@H]1C(O)[C@H](N=C(N)N)[C@@H](O)C(O)[C@H]1O (some centres not stated),12.2% [at 11.4 µM],
Cc1ccc(C(=O)Nc2cccc(-c3cnc4ccccc4n3)c2)cc1,,2.24 µM (active)
COc1cccc(-c2cc(NCc3ccccc3OC)ncn2)c1,,15.8 µM (active)

SMILES,"activity, negative = inhibition",AC50
Cc1oc(-c2cccc(Cl)c2)[n+]([O-])c1C,1.66%,
COc1ccc(Oc2ncc3nc(C)c(=O)n(C)c3n2)cc1,,25.1 µM (active)
Cc1ccc(N(CCC#N)C(=O)CSc2ccc3c(c2)OCCO3)cc1,,15.8 µM (active)
CCCS(=O)(=O)N1CCCC(C(=O)NCCCN2CCN(c3ccc(F)cc3)CC2)C1 (configuration not stated),14.9% [at 2.29 µM],
COc1ccc(-c2nc3cnc(N4CCN(C)CC4)nc3n(Cc3cccs3)c2=O)cc1,23.4%,
O=C(O)CNc1ccc(C(=O)O)cc1,-7.89% [at 11.4 µM],
O=C(O)CCC(=O)Nc1ccc(C(=O)N2CCCCC2)cc1,-1.59%,
COC(=O)[C@@]1(Cc2ccc(F)cc2)[C@H]2c3cc(C(=O)N(C)C)n(Cc4ccc(C)o4)c3C[C@H]2CN1C(=O)c1ccccc1,,2.51 µM (active)
CC(=O)NCCNc1cc(-c2ccccc2C)ncn1,-18%,
COC(=O)C/C=C\[C@@H](C)[C@@H](/C=N\OC[C@@H]1O[C@H](c2ccccc2)C=C[C@@H]1Oc1ccc(OC)cc1)NS(=O)(=O)c1ccc(C)cc1,,5.01 µM (active)
COC(=O)N1CCC[C@@]2(CCN(C(=O)Nc3cccc(C#N)c3)C2)C1,-20.2%,
COc1ccc2c(c1[N+](=O)[O-])CCC/C2=N/OC(=O)c1cccc2ccccc12,0.913% [at 2.29 µM],
CCN(CCCNC(=O)CC(C(=O)N1CCc2ccccc21)n1ccnc1)c1ccccc1 (configuration not stated),,0.794 µM (active)
COc1ccccc1CNc1ncncc1-c1cccnc1,,0.794 µM (active)
CC(Oc1ccc(Cl)cc1)C(=O)/C=C/N(C)C (configuration not stated),-20.2%,
COc1ccc(Oc2ncc3ncc(=O)n(C[C@H]4CCCO4)c3n2)cc1,,12.6 µM (active)
Cc1ccc(NS(=O)(=O)c2ccccc2Cl)c2c1CC(C)(C)O2,,0.708 µM (active)
CCc1ccc(OCC(=O)NC(=S)Nc2ccc(F)cc2)c(Br)c1,-0.136% [at 2.29 µM],
CSC(=NC#N)N1CCN(c2ccc(Cl)cc2)CC1,22.3%,
O=C1c2ccccc2C(=O)N1CCCCN(C(=O)c1cccc([N+](=O)[O-])c1)c1ccc(Cl)cc1,,11.2 µM (active)
c1ccc(CNc2ncncc2-c2ccoc2)cc1,,2 µM (active)
COc1ccc(CC(=O)NCCN2CCCC2)cc1,0.907%,
Clc1ccccc1OCCCCN1CCCC1,-0.971%,
CN(C)Cc1ccccc1-c1nccc(NCc2cccs2)n1,-26.2%,

SMILES,"activity, negative = inhibition",AC50
CO[C@H]1COC(=O)CCC[C@@H](C)[C@H](OC)COC(=O)[C@@H](C)NC(=O)C/C=C\[C@@H]1C,-24.2% [at 11.4 µM],
O=C1/C(=C\c2ccccn2)SC(=S)N1Nc1ncc(C(F)(F)F)cc1Cl,,3.16 µM (active)
Cc1ccc(C(=N)c2ccccc2Cc2cccc3ccccc23)c2ccccc12,,3.98 µM (active)
CCOc1ccc(N2C(=O)CS/C2=N/NC(=O)COc2ccc3ccccc3c2)cc1,,0.891 µM (active)
CC(CC(=O)O)CC(=O)Nc1ccc(S(N)(=O)=O)cc1 (configuration not stated),-4.05% [at 2.29 µM],
O=S(=O)(c1ccccc1)N1CCC2(CCCN(C(c3ccccc3)c3ccccc3)C2)CC1,,2 µM (active)
COc1cc(/C=N\Nc2nc3ccccc3[nH]2)cc(OC)c1OC,-13.5% [at 2.29 µM],
O=C(O)C1C2C=CC3(CN(Cc4ccccn4)C(=O)C13)O2 (configuration not stated),-6.39%,
O=S(=O)(c1ccccc1S(=O)(=O)N1CCCCC1)N1CCCCC1,,8.91 µM (active)
O=C(O)c1ccc(SSc2ccc(C(=O)O)cn2)nc1,-8.92% [at 11.4 µM],
NC(N)=NC(N)=Nc1c(F)c(F)c(F)c(F)c1F,-1.13% [at 11.4 µM],
CCN(CC)C(=O)Cn1cc(/C=C(\C#N)C(=O)N2CCN(c3ccccc3)CC2)c2ccccc21,,0.891 µM (active)
CN(C)c1ccc(-c2nc(N(C)Cc3ccco3)c3ccccc3n2)cc1,,10 µM (active)
Cc1cc(C)cc(N(CC(=O)NCCSc2ccccn2)S(=O)(=O)c2ccccc2)c1,,3.98 µM (active)
CCOC(=O)CSCC(NC(=O)OC(C)(C)C)C(=O)OCC (configuration not stated),-18.6%,
Cc1cc2cc(C)c3nnc(SCC(=O)NCc4ccc5c(c4)OCO5)n3c2cc1C,,0.562 µM (active)
Cn1c(=O)c2[nH]c(CCCCc3nc4c([nH]3)c(=O)n(C)c(=S)n4C)nc2n(C)c1=S,,1.26 µM (active)
COCC(=O)N1CCC2(CC1)CCN(c1ncccn1)CC2,-11.9%,
COc1ccc(CNc2ccnc(-c3ccccc3CN(C)C)n2)c(OC)c1,,5.01 µM (active)
COc1ncc2nc(CCc3ccccc3)c(=O)n(C)c2n1,0.537%,
O=C(CCN1C(=O)C2C3C=CC(C3)C2C1=O)N1CCN(c2cccc(Cl)c2)CC1 (configuration not stated),,1.12 µM (active)
C=CCn1c(C(C)NC(=O)c2ccccc2)n[nH]c1=S (configuration not stated),-3.87% [at 11.4 µM],
Cc1cccc(-c2c3c(=O)n(C)c(=O)n(C)c3cn2C2CCCCC2)c1,,7.94 µM (active)
O=C(O)c1sc2cc(C(F)(F)F)cnc2c1-c1ccccc1,-2.07%,
